Read-out in experiment [1]: Interleukin-8 (IL8), CXCL8 (gene 3576)
The experiment can be described thus: BSK_KF3CT_IL8: BioMAP Diversity Plus: KF3CT Assay for Interleukin-8 (IL8) Biomarker Activity (AID 2284254). Particulars: primary human keratinocytes with fibroblasts. The procedure, abridged:
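Chemicals were added to co-cultured human keratinocytes and foreskin fibroblasts, incubated 24 h, then IL-8 was quantified by ELISA. Cytotoxicity was tracked by sulforhodamine B total-protein staining in parallel cultures.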

Read-out in experiment [2]: Macrophage Inflammatory Protein-1 Alpha (MIP1a), CCL3 (gene 6348)
The experiment can be described thus: BSK_IMphg_MIP1a: BioMAP Diversity Plus: IMphg Assay for Macrophage Inflammatory Protein-1 Alpha (MIP1a) Biomarker Activity (AID 2284255). Particulars: primary human endothelial cells with macrophages. The gist of the method:
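Co-culture of human venular endothelial cells and macrophages exposed to compounds for 24 h; MIP-1a measured by ELISA relative to DMSO. Cytotoxicity assessed in parallel cultures by sulforhodamine B total-protein staining at 560 nm.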

Read-out in experiment [3]: Plasminogen activator inhibitor-1 (PAI1), SERPINE1 (gene 5054)
Kind of experiment: BSK_MyoF_PAI1: BioMAP Diversity Plus: MyoF Assay for Plasminogen activator inhibitor-1 (PAI1) Biomarker Activity (AID 2284256).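 Note: PAI-1 read 24 h after compound addition.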 Particulars: primary human lung fibroblasts. The procedure, abridged: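 Primary human lung fibroblasts are dosed and incubated 24 h. PAI-1 is then measured by ELISA, while parallel cultures undergo SRB staining for overt cytotoxicity. Increases over DMSO define activity.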

Read-out in experiment [4]: CD69, CD69 (gene 969)
Kind of experiment: BSK_IMphg_CD69: BioMAP Diversity Plus: IMphg Assay for CD69 Biomarker Activity (AID 2284257). Particulars: primary human endothelial cells with macrophages. The gist of the method: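 Human venular endothelial cells co-cultured with macrophages; CD69 quantified by ELISA 24 h after compound addition. Activity fitted in the positive direction relative to DMSO baseline; cytotoxicity tracked in parallel cultures via SRB total-protein staining.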

Read-out in experiment [5]: Eotaxin 3, CCL26 (gene 10344)
Kind of experiment: BSK_BF4T_Eotaxin3: BioMAP Diversity Plus: BF4T Assay for Eotaxin 3 Biomarker Activity (AID 2284258). The following applies: primary human bronchial epithelial cells with fibroblasts. The procedure, abridged: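 Co-culture of human bronchial epithelial cells and dermal fibroblasts, exposed to chemicals for 24 h versus DMSO. Eotaxin-3 quantified by ELISA; cytotoxicity checked in parallel cultures by sulforhodamine B total-protein staining.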

Read-out in experiment [6]: Monocyte Chemoattractant Protein-1 (MCP1), CCL2 (gene 6347)
Kind of experiment: BSK_BF4T_MCP1: BioMAP Diversity Plus: BF4T Assay for Monocyte Chemoattractant Protein-1 (MCP1) Biomarker Activity (AID 2284259). The following applies: primary human bronchial epithelial cells with fibroblasts. The procedure, abridged: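 Co-culture of bronchial epithelial cells and dermal fibroblasts dosed with chemical; MCP-1 measured by ELISA 24 h later. Activity fitted in positive direction versus DMSO; cytotoxicity checked by SRB staining in parallel cultures.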

Read-out in experiment [7]: Intercellular Adhesion Molecule 1 (ICAM1), ICAM1 (gene 3383)
The experiment can be described thus: BSK_BF4T_ICAM1: BioMAP Diversity Plus: BF4T Assay for Intercellular Adhesion Molecule 1 (ICAM1) Biomarker Activity (AID 2284260). Particulars: primary human bronchial epithelial cells with fibroblasts. The procedure, abridged:
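Co-culture of human bronchial epithelial cells and dermal fibroblasts exposed 24 h to chemical; cell-surface ICAM-1 quantified by ELISA. Parallel SRB total-protein staining assessed cytotoxicity; activity fitted relative to DMSO.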

Read-out in experiment [8]: Interleukin-8 (IL8), CXCL8 (gene 3576)
Kind of experiment: BSK_MyoF_IL8: BioMAP Diversity Plus: MyoF Assay for Interleukin-8 (IL8) Biomarker Activity (AID 2284261). The following applies: primary human lung fibroblasts. The procedure, abridged: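 IL-8 levels were measured by ELISA in human lung fibroblasts harvested 24 h after compound addition. Responses were analysed as gain of signal over the DMSO baseline.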

Read-out in experiment [9]: CD90, THY1 (gene 7070)
The experiment can be described thus: BSK_BF4T_CD90: BioMAP Diversity Plus: BF4T Assay for CD90 Biomarker Activity (AID 2284262). Particulars: primary human bronchial epithelial cells with fibroblasts. The gist of the method: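 Co-culture of human bronchial epithelial cells and dermal fibroblasts, 24 h compound exposure. Cell-surface CD90 measured by ELISA relative to DMSO; parallel SRB total-protein staining for cytotoxicity.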

Read-out in experiment [10]: Interleukin-8 (IL8), CXCL8 (gene 3576)
The experiment can be described thus: BSK_BF4T_IL8: BioMAP Diversity Plus: BF4T Assay for Interleukin-8 (IL8) Biomarker Activity (AID 2284263). The following applies: primary human bronchial epithelial cells with fibroblasts. The gist of the method: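 Human bronchial epithelial cells with dermal fibroblasts co-culture; IL-8 measured by ELISA 24 hours after dosing, fitted vs DMSO. Cytotoxicity tracked in parallel cultures by SRB total-protein staining.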

Read-out in experiment [11]: Interleukin-1 alpha (IL1a), IL1A (gene 3552)
Kind of experiment: BSK_BF4T_IL1a: BioMAP Diversity Plus: BF4T Assay for Interleukin-1 alpha (IL1a) Biomarker Activity (AID 2284264). The following applies: primary human bronchial epithelial cells with fibroblasts. The gist of the method: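 Human bronchial epithelial cells co-cultured with dermal fibroblasts, dosed and read at 24 h. Secreted/surface IL-1α quantified by ELISA; gain-of-signal fitted relative to DMSO baseline. Parallel SRB total-protein staining tracked cytotoxicity.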

Read-out in experiment [12]: Decorin, DCN (gene 1634)
Kind of experiment: BSK_MyoF_Decorin: BioMAP Diversity Plus: MyoF Assay for Decorin Biomarker Activity (AID 2284265). Particulars: primary human lung fibroblasts. The procedure, abridged: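 Compound is added to lung fibroblast cultures; cells incubate 24 h; decorin is then measured by ELISA; the response is analysed upward against DMSO controls.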

Read-out in experiment [13]: KRT18 (gene 3875)
The experiment can be described thus: BSK_BF4T_Keratin818: BioMAP Diversity Plus: BF4T Assay for Keratin 818 Biomarker Activity (AID 2284266). The following applies: primary human bronchial epithelial cells with fibroblasts. The gist of the method:
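Co-culture of human bronchial epithelial cells and dermal fibroblasts, chemical exposure 24 h. Keratin 8/18 measured by ELISA; positive-direction fit vs DMSO. SRB total protein run in parallel cultures for cytotoxicity.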

Read-out in experiment [14]: Matrix Metallopeptidase 1 (MMP1), MMP1 (gene 4312)
Kind of experiment: BSK_MyoF_MMP1: BioMAP Diversity Plus: MyoF Assay for Matrix Metallopeptidase 1 (MMP1) Biomarker Activity (AID 2284268). Particulars: primary human lung fibroblasts. The procedure, abridged: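 Lung fibroblast cultures were dosed with test chemicals and, after 24 h, MMP1 levels were measured by ELISA; responses were referenced to DMSO and analysed for increases.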

Read-out in experiment [15]: TIMP metallopeptidase inhibitor 1 (TIMP1), TIMP1 (gene 7076)
Kind of experiment: BSK_MyoF_TIMP1: BioMAP Diversity Plus: MyoF Assay for TIMP metallopeptidase inhibitor 1 (TIMP1) Biomarker Activity (AID 2284269). Particulars: primary human lung fibroblasts. The gist of the method: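 ELISA read-out of TIMP-1 from primary human lung fibroblast cultures 24 h after compound dosing; gain of signal relative to DMSO vehicle baseline defines activity.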

Read-out in experiment [16]: Matrix Metallopeptidase 1 (MMP1), MMP1 (gene 4312)
Kind of experiment: BSK_BF4T_MMP1: BioMAP Diversity Plus: BF4T Assay for Matrix Metallopeptidase 1 (MMP1) Biomarker Activity (AID 2284270). The following applies: primary human bronchial epithelial cells with fibroblasts. The gist of the method: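 Co-culture of human bronchial epithelial cells and dermal fibroblasts; MMP-1 levels measured by ELISA 24 hours after chemical dosing, relative to DMSO. Cytotoxicity checked in parallel cultures by SRB total-protein staining.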

Read-out in experiment [17]: Matrix Metallopeptidase 3 (MMP3), MMP3 (gene 4314)
Kind of experiment: BSK_BF4T_MMP3: BioMAP Diversity Plus: BF4T Assay for Matrix Metallopeptidase 3 (MMP3) Biomarker Activity (AID 2284271). Particulars: primary human bronchial epithelial cells with fibroblasts. The procedure, abridged: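 Co-culture of human bronchial epithelial cells and dermal fibroblasts dosed 24 h; MMP-3 measured by ELISA, positive-direction fit versus DMSO. Cytotoxicity tracked by SRB total-protein staining (560 nm) in parallel cultures.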

Read-out in experiment [18]: Tissue plasminogen activator (tPA), PLAT (gene 5327)
Kind of experiment: BSK_BF4T_tPA: BioMAP Diversity Plus: BF4T Assay for Tissue plasminogen activator (tPA) Biomarker Activity (AID 2284272). The following applies: primary human bronchial epithelial cells with fibroblasts. The procedure, abridged:
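tPA level quantified by ELISA at 24 h post-treatment in bronchial epithelial/dermal fibroblast co-cultures, gain of signal scored against DMSO baseline. Parallel cultures stained with 0.1% SRB (560 nm) to flag overt cytotoxicity.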

A short description of experiment [19]: BSK_BF4T_SRB: Viability Assessment in the BioMAP Diversity Plus: BF4T Assay (AID 2284274). Particulars: primary human bronchial epithelial cells with fibroblasts. The procedure, abridged:
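Co-culture of human bronchial epithelial cells and dermal fibroblasts (BioMAP BF4T) exposed 24 h. Total protein by sulforhodamine B staining (0.1% SRB after 10% TCA fixation, 560 nm) in parallel cultures; fitted vs DMSO.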

Read-out in experiment [20]: urokinase Plasminogen Activator (uPA), PLAU (gene 5328)
The experiment can be described thus: BSK_BF4T_uPA: BioMAP Diversity Plus: BF4T Assay for urokinase Plasminogen Activator (uPA) Biomarker Activity (AID 2284275). Particulars: primary human bronchial epithelial cells with fibroblasts. The gist of the method:
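Co-culture of human bronchial epithelial cells and dermal fibroblasts; uPA quantified by ELISA 24 hours after dosing, fitted relative to DMSO. Parallel SRB total-protein staining assessed overt cytotoxicity.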

For five compounds, AC50 and outcome results are on record in PubChem BioAssay (EPA / NIEHS).

Several values for one entry are separate records, joined by “and”; a condition that tells them apart may be missing. Equal entries are not always repeated. A structure can be active in one record and inactive in another. Activity calls are given as the source filed them. Rule for the calls: active = hit-call score of the fitted dose curve at least 0.9, where 1 is the maximum; inactive = score below 0.9.

Take `C=CC(=O)OCCC(F)(F)C(F)(F)C(F)(F)C(F)(F)C(F)(F)C(F)(F)C(F)(F)C(F)(F)F`: in experiment [1], the AC50 was 16.9 µM (active). In addition, the result in experiment [1], in experiment [2], in experiment [3], in experiment [4], in experiment [5] and in experiment [6] was inactive. The outcome in [7], in [8], in experiment [9], in [10], in experiment [11] and in [12] was inactive. In addition, the outcome in experiment [13], in experiment [14], in experiment [15], in experiment [16], in [17] and in [18] was inactive. The result in experiment [19] and in experiment [20] was inactive.

With `O=C1NS(=O)(=O)c2ccccc21`, the outcome in experiment [1] was inactive.

With `Cc1cccc2c1ccc1ccccc12`, the outcome in experiment [3], in [8], in experiment [12], in experiment [14] and in experiment [15] was inactive.

On to `Cc1ccc(N=Nc2c(O)ccc3ccccc23)c(C)c1`, for which the result in experiment [3], in [8], in [12], in experiment [14] and in experiment [15] was inactive.

For the compound `O=S(=O)(O)C(F)(F)C(F)(F)C(F)(F)C(F)(F)C(F)(F)C(F)(F)C(F)(F)C(F)(F)C(F)(F)C(F)(F)F`, the outcome in experiment [1], in experiment [2], in [3], in experiment [4], in [6] and in experiment [7] was inactive. Further, the outcome in experiment [8], in [9], in experiment [11], in [12], in experiment [13] and in experiment [14] was inactive. The result in experiment [15], in experiment [16], in experiment [17], in experiment [18], in experiment [19] and in [20] was inactive. In addition, the AC50 is 5.78 µM (active) and 2.59 µM (active) in experiment [5]; 2.65 µM (active) and 6.99 µM (active) in experiment [10]; 2.39 µM (active) in [18].

One may read the AC50 as the concentration at which the activity in the assay is half-maximal.
